PubChem BioAssay (EPA / NIEHS)
Where “and” joins values, the source holds several entries; their conditions need not be identical. Equal values may be shown once. Records with an inconclusive call do not appear. Where a structure was tested more than once in an assay, its records may differ in their call. Calls of active or inactive are those of the source. Rule for the calls, unless noted: active = hit-call score of the fitted dose curve at least 0.9, where 1 is the maximum; inconclusive = response in the unintended direction; inactive = score below 0.9.

Columns and labels:
[1] = target: Estrogen-related receptor gamma (Homo sapiens) (UniProt P62508); experiment: ATG_ERRg_TRANS: Attagene TRANS-FACTORIAL HepG2 Assay for human Estrogen-Related Receptor gamma (ERRg) (AID 2282977); details: HepG2 Attagene TRANS reporter, ERRg transactivation;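 note: hits increase reporter signal over DMSO so potencies reflect activators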
Outline: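 Exogenous NR-Gal4 chimera activity was assessed in HepG2 cells bearing transfected GAL4-UAS reporters. After 24 h dosing, total RNA underwent RT-PCR, fluorescent primer extension and HpaI digestion before capillary electrophoresis, with gain of signal scored against DMSO.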

[2] = target: Oxysterols receptor LXR-beta (Homo sapiens) (UniProt P55055); experiment: ATG_LXRb_TRANS: Attagene TRANS-FACTORIAL HepG2 Assay for human Liver X Receptor beta (LXRb) (AID 2282981); details: HepG2 Attagene TRANS GAL4-LXRb reporter, mRNA
Outline: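 Liver-derived HepG2 cells transfected with Gal4-responsive reporters were dosed for 24 h. Activation was scored as rise in reporter mRNA, by RT-PCR and capillary electrophoresis, above DMSO baseline.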

[3] = target: Hepatocyte nuclear factor 4-alpha (Homo sapiens) (UniProt P41235); experiment: ATG_HNF4a_TRANS: Attagene TRANS-FACTORIAL HepG2 Assay for human Hepatocyte Nuclear Factor 4 alpha (HNF4a) (AID 2282982); details: HepG2 HNF4a transactivation reporter, mRNA readout
Outline: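 Using HepG2 liver cells transfected with GAL4-UAS reporter units, chemical-induced mRNA increases were assessed after 24 hours. Fluorescent RT-PCR fragments were separated by capillary electrophoresis and compared with DMSO negative controls.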

[4] = ATG_M_06_TRANS: Attagene TRANS-FACTORIAL HepG2 Assay for M06 Transcription Factor (Internal Marker) (AID 2282983); details: HepG2 Attagene TRANS M06 internal marker reporter
Outline: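 Background control endpoint: reporter mRNA from transiently transfected HepG2 after 24 h dosing, detected by RT-PCR with capillary electrophoresis fluorescence. Analysed for gain versus DMSO.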

[5] = target: Transcriptional activator Myb (Homo sapiens) (UniProt P10242); experiment: ATG_Myb_CIS: Attagene CIS-FACTORIAL HepG2 Assay for human Myeloblastosis (Myb) Proto-Oncogene Transcription Factor (AID 2282986; active = hit-call score of the fitted dose curve at least 0.9, where 1 is the maximum; inactive = score below 0.9); details: HepG2 Attagene CIS-FACTORIAL Myb reporter transcription; actives raise or lower the signal
Outline: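 Reporter transcript levels, quantified by fluorescent RT-PCR and capillary electrophoresis, serve as the read-out. Transfected HepG2 cells carrying cis-promoter reporter units are dosed for 24 hours, and curves are fitted bidirectionally against DMSO controls.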

[6] = target: Bile acid receptor (Homo sapiens) (UniProt Q96RI1); experiment: ATG_FXR_TRANS: Attagene TRANS-FACTORIAL HepG2 Assay for Farnesoid X Receptor (FXR) (AID 2282979); details: HepG2 Attagene TRANS FXR-GAL4 reporter transcription;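 note: hits raise reporter mRNA above DMSO so AC50 marks FXR activation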
Outline: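 Transient transfection of HepG2 with multiplexed GAL4-UAS reporter units; exogenous FXR-GAL4 chimera. Dose 24 h → TriZol RNA → oligo(dT) RT → PCR, 6-FAM primer extension, HpaI cut → CE. Gain vs DMSO.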

[7] = target: Oxysterols receptor LXR-alpha (Homo sapiens) (UniProt Q13133); experiment: ATG_LXRa_TRANS: Attagene TRANS-FACTORIAL HepG2 Assay for human Liver X Receptor alpha (LXRa) (AID 2282980); details: HepG2 Attagene TRANS reporter, LXRa transactivation
Outline: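 Transfect HepG2 with GAL4-UAS multiplex reporter constructs (TRANS format, chimeric receptor-GAL4); treat 24 h; extract RNA, reverse-transcribe, PCR-amplify, FAM-label, HpaI-digest; resolve fragments by capillary electrophoresis. Upward response vs DMSO.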

[8] = ATG_M_32_TRANS: Attagene TRANS-FACTORIAL HepG2 Assay for M32 Transcription Factor (Internal Marker) (AID 2282984); details: HepG2 Attagene TRANS M32 internal marker reporter
Outline: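 Fluorescence-detected mRNA induction, HepG2 liver cells, 24 h after dosing. Multiple GAL4-UAS reporter units introduced by transient transfection; background-control endpoint analysed for gain of signal against DMSO.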

[9] = target: Nuclear receptor subfamily 4 group A member 2 (Homo sapiens) (UniProt P43354); experiment: ATG_NURR1_TRANS: Attagene TRANS-FACTORIAL HepG2 Assay for human Nuclear Receptor Related Protein 1 (NURR1) (AID 2282985); details: HepG2 Attagene TRANS reporter, mRNA readout
Outline: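 Chimeric NR-Gal4 proteins were expressed in human HepG2 cells bearing GAL4-UAS reporter units, and induced reporter mRNA was quantified 24 h post-dosing by RT-PCR and capillary electrophoresis.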

[10] = target: Glucocorticoid receptor (Homo sapiens) (UniProt P04150); experiment: ATG_GR_TRANS: Attagene TRANS-FACTORIAL HepG2 Assay for human Glucocorticoid Receptor (GR) (AID 2282978); details: HepG2 Attagene TRANS GR reporter, mRNA transcription;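 note: activators score as hits since higher reporter transcript over DMSO is fitted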
Outline: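 Fluorescent capillary-electrophoresis quantitation of reporter mRNA is the readout, taken 24 h after dosing human HepG2 cells carrying transiently transfected GAL4-UAS reporter units activated by chimeric NR-GAL4 fusions; activity scored as induction over DMSO.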

Measured: AC50

Oxysterols receptor LXR-alpha (Homo sapiens), sequence (Q13133 whole entry, looked up, the tested form may be a part): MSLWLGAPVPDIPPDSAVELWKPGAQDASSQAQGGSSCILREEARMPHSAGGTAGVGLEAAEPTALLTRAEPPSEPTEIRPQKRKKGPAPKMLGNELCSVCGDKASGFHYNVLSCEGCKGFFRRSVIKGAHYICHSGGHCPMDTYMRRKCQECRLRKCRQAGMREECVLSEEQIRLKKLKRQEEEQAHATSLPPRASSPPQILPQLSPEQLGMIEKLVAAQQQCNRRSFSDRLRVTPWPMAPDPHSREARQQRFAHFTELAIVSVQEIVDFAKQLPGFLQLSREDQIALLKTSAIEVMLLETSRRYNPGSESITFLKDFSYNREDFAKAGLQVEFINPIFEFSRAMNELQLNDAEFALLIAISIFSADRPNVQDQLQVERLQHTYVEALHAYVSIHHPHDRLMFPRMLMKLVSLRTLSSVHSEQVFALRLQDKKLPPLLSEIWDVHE
Oxysterols receptor LXR-beta (Homo sapiens), sequence (P55055 whole entry, looked up, the tested form may be a part): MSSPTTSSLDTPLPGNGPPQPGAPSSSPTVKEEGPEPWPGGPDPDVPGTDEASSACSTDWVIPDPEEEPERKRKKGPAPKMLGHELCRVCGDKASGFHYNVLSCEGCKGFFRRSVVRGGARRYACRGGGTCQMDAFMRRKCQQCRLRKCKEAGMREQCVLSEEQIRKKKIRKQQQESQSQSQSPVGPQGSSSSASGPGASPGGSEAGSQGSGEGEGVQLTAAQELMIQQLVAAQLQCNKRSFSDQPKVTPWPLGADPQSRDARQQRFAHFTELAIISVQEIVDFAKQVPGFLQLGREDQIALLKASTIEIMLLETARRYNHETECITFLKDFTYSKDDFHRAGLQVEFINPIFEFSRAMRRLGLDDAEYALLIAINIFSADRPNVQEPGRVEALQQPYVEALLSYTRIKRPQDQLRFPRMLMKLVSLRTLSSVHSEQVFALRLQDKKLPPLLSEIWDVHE
Bile acid receptor (Homo sapiens), sequence (Q96RI1 whole entry, looked up, the tested form may be a part): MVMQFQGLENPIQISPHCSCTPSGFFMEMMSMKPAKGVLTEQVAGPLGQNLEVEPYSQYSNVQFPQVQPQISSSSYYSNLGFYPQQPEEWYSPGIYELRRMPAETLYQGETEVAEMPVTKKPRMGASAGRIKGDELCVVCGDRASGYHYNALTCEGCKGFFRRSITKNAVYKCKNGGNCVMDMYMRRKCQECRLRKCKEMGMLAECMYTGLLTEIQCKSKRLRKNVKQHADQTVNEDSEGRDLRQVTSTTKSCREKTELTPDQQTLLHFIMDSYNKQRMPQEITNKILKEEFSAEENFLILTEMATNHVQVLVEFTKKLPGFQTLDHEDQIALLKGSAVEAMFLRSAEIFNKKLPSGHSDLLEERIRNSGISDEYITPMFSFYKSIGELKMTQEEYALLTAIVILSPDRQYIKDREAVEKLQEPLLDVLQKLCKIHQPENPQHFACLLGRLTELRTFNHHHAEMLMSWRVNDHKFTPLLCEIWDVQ
Hepatocyte nuclear factor 4-alpha (Homo sapiens), sequence (P41235 whole entry, looked up, the tested form may be a part): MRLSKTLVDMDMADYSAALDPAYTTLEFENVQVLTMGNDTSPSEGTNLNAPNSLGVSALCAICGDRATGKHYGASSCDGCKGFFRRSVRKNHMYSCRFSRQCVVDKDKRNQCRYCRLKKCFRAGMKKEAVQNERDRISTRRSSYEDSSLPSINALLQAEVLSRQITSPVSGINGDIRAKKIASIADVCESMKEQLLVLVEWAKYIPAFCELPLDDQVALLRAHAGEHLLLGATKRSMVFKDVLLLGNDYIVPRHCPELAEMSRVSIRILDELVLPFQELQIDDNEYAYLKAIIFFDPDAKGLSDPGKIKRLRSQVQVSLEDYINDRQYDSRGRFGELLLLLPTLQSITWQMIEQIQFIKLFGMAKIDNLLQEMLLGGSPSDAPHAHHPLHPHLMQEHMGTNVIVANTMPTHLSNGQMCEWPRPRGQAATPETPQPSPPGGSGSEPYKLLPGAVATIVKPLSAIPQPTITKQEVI
Estrogen-related receptor gamma (Homo sapiens), sequence (P62508 whole entry, looked up, the tested form may be a part): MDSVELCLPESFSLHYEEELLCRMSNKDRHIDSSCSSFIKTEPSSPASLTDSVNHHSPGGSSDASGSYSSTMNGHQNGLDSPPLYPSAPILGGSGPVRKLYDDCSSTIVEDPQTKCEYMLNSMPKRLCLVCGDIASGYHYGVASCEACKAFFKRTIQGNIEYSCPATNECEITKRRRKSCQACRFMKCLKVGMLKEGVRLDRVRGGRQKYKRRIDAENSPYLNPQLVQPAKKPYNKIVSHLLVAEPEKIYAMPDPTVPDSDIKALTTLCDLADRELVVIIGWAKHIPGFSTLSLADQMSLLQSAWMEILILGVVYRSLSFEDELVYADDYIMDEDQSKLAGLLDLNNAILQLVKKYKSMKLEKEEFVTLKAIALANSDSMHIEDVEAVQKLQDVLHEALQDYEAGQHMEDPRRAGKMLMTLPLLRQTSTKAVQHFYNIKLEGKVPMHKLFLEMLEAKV
Transcriptional activator Myb (Homo sapiens), sequence (P10242 whole entry, looked up): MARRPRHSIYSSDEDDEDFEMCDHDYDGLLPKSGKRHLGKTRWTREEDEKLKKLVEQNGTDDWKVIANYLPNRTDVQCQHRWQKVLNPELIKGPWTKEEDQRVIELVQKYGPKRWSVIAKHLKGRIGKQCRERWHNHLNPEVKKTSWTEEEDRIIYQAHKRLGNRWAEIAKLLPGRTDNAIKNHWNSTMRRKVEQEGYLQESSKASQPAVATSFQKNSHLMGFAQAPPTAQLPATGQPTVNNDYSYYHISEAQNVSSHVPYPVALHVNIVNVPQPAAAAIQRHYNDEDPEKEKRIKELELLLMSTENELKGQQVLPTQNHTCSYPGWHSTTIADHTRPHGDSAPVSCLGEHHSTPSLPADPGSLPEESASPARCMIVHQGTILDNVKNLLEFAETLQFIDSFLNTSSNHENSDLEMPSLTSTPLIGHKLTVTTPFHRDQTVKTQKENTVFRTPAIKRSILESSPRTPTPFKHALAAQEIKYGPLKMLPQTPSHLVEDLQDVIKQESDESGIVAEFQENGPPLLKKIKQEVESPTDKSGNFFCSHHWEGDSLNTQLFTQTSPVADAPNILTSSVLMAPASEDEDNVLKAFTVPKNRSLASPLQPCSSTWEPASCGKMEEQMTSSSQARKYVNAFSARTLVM
Nuclear receptor subfamily 4 group A member 2 (Homo sapiens), sequence (P43354 whole entry, looked up, the tested form may be a part): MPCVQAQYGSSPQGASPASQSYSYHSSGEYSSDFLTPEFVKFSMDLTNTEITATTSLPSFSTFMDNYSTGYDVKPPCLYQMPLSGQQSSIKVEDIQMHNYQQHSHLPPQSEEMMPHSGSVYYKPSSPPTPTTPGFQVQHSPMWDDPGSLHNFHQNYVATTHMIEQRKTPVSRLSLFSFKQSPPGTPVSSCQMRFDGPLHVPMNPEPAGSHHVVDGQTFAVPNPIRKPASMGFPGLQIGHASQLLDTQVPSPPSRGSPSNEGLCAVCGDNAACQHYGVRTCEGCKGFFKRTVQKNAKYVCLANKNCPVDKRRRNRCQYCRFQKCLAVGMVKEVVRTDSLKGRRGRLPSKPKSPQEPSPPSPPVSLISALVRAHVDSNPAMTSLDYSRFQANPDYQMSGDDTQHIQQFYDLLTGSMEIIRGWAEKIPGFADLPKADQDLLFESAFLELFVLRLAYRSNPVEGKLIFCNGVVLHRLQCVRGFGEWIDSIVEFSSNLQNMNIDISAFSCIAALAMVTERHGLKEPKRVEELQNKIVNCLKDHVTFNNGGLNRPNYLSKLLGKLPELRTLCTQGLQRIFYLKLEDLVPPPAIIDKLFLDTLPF
Glucocorticoid receptor (Homo sapiens), sequence (P04150 whole entry, looked up, the tested form may be a part): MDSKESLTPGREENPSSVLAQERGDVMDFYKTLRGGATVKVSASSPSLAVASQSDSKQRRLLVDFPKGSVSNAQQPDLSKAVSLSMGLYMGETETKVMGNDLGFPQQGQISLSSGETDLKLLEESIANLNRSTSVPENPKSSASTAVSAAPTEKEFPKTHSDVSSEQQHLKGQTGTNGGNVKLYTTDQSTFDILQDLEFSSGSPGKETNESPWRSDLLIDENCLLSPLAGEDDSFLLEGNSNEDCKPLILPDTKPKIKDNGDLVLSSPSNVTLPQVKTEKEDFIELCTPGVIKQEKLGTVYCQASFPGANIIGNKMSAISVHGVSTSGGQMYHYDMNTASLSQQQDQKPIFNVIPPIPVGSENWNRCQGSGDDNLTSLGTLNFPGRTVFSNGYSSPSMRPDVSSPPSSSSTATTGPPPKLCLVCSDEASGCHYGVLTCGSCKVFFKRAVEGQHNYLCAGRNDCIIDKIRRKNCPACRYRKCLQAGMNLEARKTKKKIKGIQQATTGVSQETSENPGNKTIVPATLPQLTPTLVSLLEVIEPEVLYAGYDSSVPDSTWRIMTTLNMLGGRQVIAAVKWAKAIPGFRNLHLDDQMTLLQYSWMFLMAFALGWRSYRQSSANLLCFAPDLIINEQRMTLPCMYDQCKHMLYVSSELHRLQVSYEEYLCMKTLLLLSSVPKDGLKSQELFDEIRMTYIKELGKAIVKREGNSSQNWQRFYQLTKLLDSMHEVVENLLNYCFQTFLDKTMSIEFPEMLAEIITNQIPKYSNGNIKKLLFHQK

O=C1CCCO1
inactive: [1] | [2] | [3] | [4] | [5]

CCNS(=O)(=O)C(F)(F)C(F)(F)C(F)(F)C(F)(F)C(F)(F)C(F)(F)C(F)(F)C(F)(F)F
inactive: [1] | [6] | [7] | [2] | [3] | [4] | [8] | [9] | [5]
active: [7] 42.3 µM and 39.2 µM | [5] 25.8 µM

CC(C)(C)OOC(C)(C)CCC(C)(C)OOC(C)(C)C
inactive: [1] | [7] | [4] | [9] | [5]

Nc1cc(Cl)cc(C(=O)O)c1Cl
inactive: [1] | [3] | [4] | [5]

COP(=S)(OC)SCN1C(=O)c2ccccc2C1=O
inactive: [10] | [6] | [9] | [5]

CN(C)c1ccccc1
inactive: [1] | [10] | [4] | [5]

Nc1ccc(Oc2ccc(N)cc2)cc1
not listed: [2] | [3] | [6]
inactive: all other assays above

Clc1ccc(C(c2ccc(Cl)cc2)C(Cl)Cl)cc1
not listed: [1] | [3] | [7]
inactive: all other assays above

CC(C)COC(=O)c1ccccc1C(=O)OCC(C)C
inactive: [10] | [6] | [4] | [8] | [9] | [5]

CCCCCCCCn1sccc1=O
inactive: [1] | [6] | [3] | [4] | [8]
active: [5] 11.6 µM

Cc1cccc(N)c1N
not listed: [2] | [3]
inactive: all other assays above

CCC[CH2][Sn]([Cl])([CH2]CCC)[CH2]CCC
inactive: [6] | [2] | [3] | [4] | [5]
active: [10] 1.24 µM | [9] 0.0336 µM

O=P(OCCCl)(OCCCl)OCCCl
inactive: [10] | [6] | [2] | [3] | [8] | [5]

Nc1ccc([N+](=O)[O-])cc1
not listed: [1]
inactive: all other assays above

Nc1ccc(N=Nc2ccccc2)cc1
not listed: [4] | [6] | [7]
inactive: all other assays above

OCCCl
inactive: [10] | [6] | [7] | [2] | [4] | [5]

CC(C)(O)c1cnn2c(-c3ccc(F)c(-c4c(F)cccc4C#N)c3)cnc2n1
inactive: [1] | [10] | [8] | [5]
active: [6] 14.5 µM

N#CC(Br)Br
not listed: [1] | [3] | [9]
inactive: all other assays above

O=C(N[C@H](c1ccccc1)[C@@H]1CN2CCC1CC2)c1c(Cl)ccc(C(F)(F)F)c1Cl
inactive: [1] | [6] | [4] | [5]

Nc1ccc(Cc2ccc(N)cc2)cc1
inactive: [10] | [6] | [7] | [4] | [8] | [5]

Cc1cc(N=Nc2ccccc2C)ccc1N
inactive: all assays above

Cc1ccc(N)cc1
inactive: [1] | [8] | [9] | [5]

Nc1ccc(Cl)cc1N
not listed: [1] | [3]
inactive: all other assays above

CCC(C)c1ccc(O)cc1 (stereo not drawn)
not listed: [3] | [7]
inactive: all other assays above

CO[C@@H]1[C@H](OC(=O)NC(=O)CCl)CC[C@]2(CO2)[C@H]1[C@@]1(C)O[C@@H]1CC=C(C)C
not listed: [6] | [9]
inactive: all other assays above

CCOC(=O)[C@]1(c2ccccc2)Oc2ccccc2[C@@H]1N
inactive: [10] | [6] | [3] | [9] | [5]

Cc1ccc(N=C=O)cc1N=C=O
inactive: [1] | [4] | [5]

O=[N+]([O-])C(Br)(CO)CO
active: [2] 0.00914 µM
not listed: [1] | [9] | [10]
inactive: all other assays above

Cn1cc(-c2ccccc2)c(=O)c(-c2cccc(C(F)(F)F)c2)c1
inactive: [10] | [8] | [5]

CCCCOC(=O)c1ccccc1C(=O)OCc1ccccc1
inactive: [10] | [7] | [3] | [4] | [8] | [5]

CN(C)C(=O)Nc1ccc(Cl)cc1
inactive: [6] | [2] | [4] | [8] | [5]

[As]#[In]
inactive: [10] | [3] | [4] | [9] | [5]

c1ccc2c(c1)oc1ccccc12
inactive: [10] | [2] | [4] | [8] | [9] | [5]

Clc1ccc(C(c2ccc(Cl)cc2)C(Cl)(Cl)Cl)cc1
inactive: [10] | [2] | [4] | [8] | [9] | [5]

CCCCCCCCCCCCCN1CC(C)OC(C)C1 (stereo not drawn)
inactive: [10] | [7] | [4] | [9] | [5]
